A selection: hits, their analogues and other compounds. The true share with any hit is near 2.3%.
Tau fil binding: binds recombinant human tau filaments; P10636; recombinant tau filaments, thioflavin S fluorescence, 15 h; filaments grown with octadecylsulfate alongside compound; Potency, µM (titrated, usually from 57.1 µM), for inactives: top-dose activity change, negative = inhibition; hit rate 2% among 71,000;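 also: potency is read from the fitted curve at half-maximal effect; % is scaled to controls: 0 for no effect and ±100 for the full control effect; actives lower thioflavin S fluorescence by blocking filaments or displacing dye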
Target sequence (P10636 whole entry, looked up): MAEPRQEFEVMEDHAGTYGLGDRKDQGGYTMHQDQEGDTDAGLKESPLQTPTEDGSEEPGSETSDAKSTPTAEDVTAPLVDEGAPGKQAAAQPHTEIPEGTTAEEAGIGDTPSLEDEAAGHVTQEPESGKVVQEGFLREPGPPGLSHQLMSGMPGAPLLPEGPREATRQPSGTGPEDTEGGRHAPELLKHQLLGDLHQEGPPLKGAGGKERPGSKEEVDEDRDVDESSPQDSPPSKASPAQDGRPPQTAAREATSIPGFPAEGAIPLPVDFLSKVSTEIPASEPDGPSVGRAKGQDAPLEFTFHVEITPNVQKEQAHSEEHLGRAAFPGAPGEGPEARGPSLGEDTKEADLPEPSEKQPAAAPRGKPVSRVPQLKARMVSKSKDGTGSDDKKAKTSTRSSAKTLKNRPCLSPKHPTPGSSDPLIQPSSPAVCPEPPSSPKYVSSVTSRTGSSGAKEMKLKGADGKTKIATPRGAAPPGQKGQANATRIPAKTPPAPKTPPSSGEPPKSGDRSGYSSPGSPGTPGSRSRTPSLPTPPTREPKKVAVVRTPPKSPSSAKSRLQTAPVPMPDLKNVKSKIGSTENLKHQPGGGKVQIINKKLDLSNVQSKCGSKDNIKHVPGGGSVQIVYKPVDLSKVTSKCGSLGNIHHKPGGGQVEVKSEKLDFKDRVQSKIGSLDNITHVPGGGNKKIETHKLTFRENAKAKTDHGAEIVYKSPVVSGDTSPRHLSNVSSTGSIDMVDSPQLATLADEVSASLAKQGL
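ThS-based fibril read: tau 1 uM final, inducer ODS 30 uM final, 37 C for 15 h, ex 450/em 510 nm.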
BRCT inh green: inhibitors of human BRCA1 BRCT-phosphoprotein interaction (green fluorophore); P38398; BRCA1 BRCT-phosphopeptide binding, green fluorescence polarization; hit rate 0.05% among 75,000; Potency, µM (doses to about 76.9 µM), for the others: top-dose activity change, negative = inhibition, usual class: inhibitors; AID 875;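 also: potency is read from the fitted curve at half-maximal effect; plate controls were peptide without protein for full effect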
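Fluorescence polarization: His-tagged BRCT (~35 kDa BRCA1 C-terminus, 250 nM) bound to 100 nM fluorescein-labeled phosphorylated 10-aa BACH1 peptide, pH 7.3 phosphate buffer with DTT and Tween 20. Compounds incubated 12 min at room temperature; inhibition read as lowered polarization.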
BRCT inh red: BRCT-phosphoprotein interaction inhibition (red fluorophore) | AID 892 | Potency, µM (doses to about 76.9 µM), without a hit: top-dose activity change, negative = inhibition, most hits filed as inhibitors | P38398 | hit rate 0.03% among 75,000 | BRCT-phosphopeptide binding, red fluorescence polarization; also: % is scaled to controls: 0 for no effect and ±100 for the full control effect
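Fluorescence polarization: 100 nM His-tagged BRCA1 BRCT with 100 nM TAMRA-labelled phospho-BACH1 decapeptide, phosphate buffer pH 7.3 with 150 mM NaCl, DTT, 0.01% Tween 20; 12 min RT. Binding inhibition seen as FP decrease.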
YjeE inh: displaces an ADP probe from E. coli YjeE (TsaE); hit rate 0.05% among 71,000; AID 605; purified YjeE enzyme, qHTS inhibition assay; P0AF67; Potency, µM
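Fluorescence polarization of a BODIPY Texas Red–ADP probe (2 uM) bound to purified YjeE (10 uM) was read after 15 min room-temperature incubation with compounds. Loss of polarization marks inhibitors; ADP serves as titrated control.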
Hsp90 Hop PPI: changes Hsp90-Hop TPR2A binding signal, up or down | AlphaScreen TPR2A-His6 binding biotin-Hsp90 C-terminal peptide | Potency, µM (highest dose often 57 µM), for inactives: at the top dose activity change, negative = inhibition | hit rate 0.44% among 71,000 | AID 595; active = well fitted curve in either direction with a large enough effect; inconclusive = small, poorly fitted or top-dose-only effect, or another doubt; also: potency is read from the fitted curve at half-maximal effect; % is scaled to controls: 0 for no effect and ±100 for the full control effect
Pol III holo inh: blocks replication by bacterial DNA polymerase III holoenzyme. reconstituted DNA polymerase III holoenzyme replication, biochemical. Potency, µM (series often up to 57.1 µM), for the others: at the highest dose activity change, negative = inhibition. hit rate 0.25% among 71,000. AID 603; also: potency is read from the fitted curve at half-maximal effect; % is scaled to controls: 0 for no effect and ±100 for the full control effect
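Reconstituted *E. coli* holoenzyme (0.35 nM Pol III, 1 nM beta, 154 nM SSB, 2 nM primase) was preincubated with compound for 15 min at RT. Synthesis on 1.4 nM ssM13Gori ran 35 min, then was stopped with PicoGreen/EDTA and read as dsDNA fluorescence.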
tau ThS displ: tau filament binding by ThS displacement. shares compounds with Tau fil binding. recombinant tau filaments, Thioflavin S fluorescence displacement. Potency, µM. hit rate 40% among 60. AID 911; calls by dose curve
aSyn ThS bind: alpha-synuclein fibril binding by ThS displacement | shares compounds with Tau fil binding | recombinant alpha-synuclein fibrils, ThS fluorescence displacement | Potency, µM | hit rate 40% among 60 | AID 937; calls by dose curve
Abeta ThS displ: compounds binding human beta amyloid fibrils, displacing Thioflavin S; shares compounds with Tau fil binding; Abeta1-42 fibrillization, thioflavin S fluorescence, overnight 37 C; Potency, µM; hit rate 50% among 60; AID 956; calls by dose curve
* hit, by the source's call; [ ] = remark or other dose. Unless noted, calls follow the shape of the dose curve; as a rule, active = well fitted curve in the direction sought with a large enough effect; inconclusive = small, poorly fitted or top-dose-only effect, or another doubt; inactive = no such curve, though single readings can be large; an effect the other way counts as inactive or inconclusive.

Screening COc1ccc2nc(N=Nc3ccc(N(C)C)cc3)sc2c1 returned tau ThS displ 0.1µM*, aSyn ThS bind inactive and Abeta ThS displ 0.1µM*.
For Cc1cc(C)nc(Nc2ccc(N3CCOCC3)cc2)n1 the results were Tau fil binding inconclusive, BRCT inh green -3%, BRCT inh red 1%, YjeE inh inactive, Hsp90 Hop PPI inconclusive and Pol III holo inh -1%.
Screening CCN1CCN(c2nc3ccccc3nc2C(C#N)C(=O)OC2CCCCC2)CC1 (centres undefined) returned Tau fil binding 0.79µM*, BRCT inh green 4%, BRCT inh red 2%, YjeE inh inactive, Hsp90 Hop PPI -7%, Pol III holo inh 2%, tau ThS displ 2.8µM*, aSyn ThS bind 1.8µM* and Abeta ThS displ 1.4µM*.
Screening c1cc2c3c(cccc3c1)NC1(CCCCCC1)N2 returned Tau fil binding 2.5µM*, BRCT inh green 0%, BRCT inh red -1%, YjeE inh inactive, Hsp90 Hop PPI -25%, Pol III holo inh -20%, tau ThS displ inconclusive, aSyn ThS bind 6.3µM* and Abeta ThS displ 2.2µM*.
`O=C(O)C/C=C\CC(=O)O` gave Tau fil binding 4%[11.4 µM], BRCT inh green 1%[15.4 µM], BRCT inh red -1%[15.4 µM], YjeE inh inactive, Hsp90 Hop PPI inconclusive and Pol III holo inh -11%[11.4 µM].
Screening O=C(/C=C/c1ccc2c(c1)OCO2)c1cccs1 returned BRCT inh green 0% and BRCT inh red -1%.
Cc1ccc2nc(-c3ccc(N=Nc4cc(S(=O)(=O)O)c5ccccc5c4O)cc3)sc2c1S(=O)(=O)O was read as tau ThS displ 2.1µM*, aSyn ThS bind 9.5µM* and Abeta ThS displ inconclusive.
For CC1=CC(C)(C)N(C(=O)c2ccccc2)c2ccccc21 the results were Tau fil binding 1%, BRCT inh green -1%, BRCT inh red -1%, YjeE inh inactive, Hsp90 Hop PPI inconclusive and Pol III holo inh -1%.
Screening Cc1ccc(/C=N/c2sc3c(c2C#N)CCC3)s1 returned Tau fil binding 2.5µM*, BRCT inh green -1%, BRCT inh red 0%, YjeE inh inactive, Hsp90 Hop PPI -24%, Pol III holo inh -2%, tau ThS displ inactive, aSyn ThS bind inconclusive and Abeta ThS displ inactive.
`C[C@@]12C[C@H](O)[C@@H]3[C@H](CCC4=CC(=O)CC[C@]43C)[C@H]1CC[C@@H]2c1csc(N)n1` gave Tau fil binding 10%[11.4 µM], BRCT inh green 0%[15.4 µM], BRCT inh red 0%[15.4 µM], YjeE inh inactive, Hsp90 Hop PPI -3%[11 µM] and Pol III holo inh -12%[11.4 µM].
`CC[C@]1(O)C[C@H]2CN(CCc3c([nH]c4ccccc34)[C@](C(=O)OC)(c3cc4c(cc3OC)N(C=O)[C@H]3[C@@](O)(C(=O)OC)[C@H](OC(C)=O)[C@@]5(CC)C=CCN6CC[C@]43[C@H]65)C2)C1` gave Tau fil binding -9%, BRCT inh green -4%, BRCT inh red -3%, YjeE inh inactive, Hsp90 Hop PPI -6% and Pol III holo inh -8%.
Screening CCc1c(C)sc(NC(=O)c2cc(C)no2)c1C#N returned Tau fil binding -6%, BRCT inh green -3%, BRCT inh red 1%, YjeE inh inactive, Hsp90 Hop PPI -3% and Pol III holo inh -3%.
Screening O=C1c2ccccc2-c2onc3ccc(NCCCn4ccnc4)c1c23 returned Tau fil binding 0.13µM*, BRCT inh green 0.79µM*, BRCT inh red 0.63µM*, YjeE inh 25µM*, Hsp90 Hop PPI 25µM*, Pol III holo inh 354%, tau ThS displ 5.5µM*, aSyn ThS bind 3.2µM* and Abeta ThS displ 2.2µM*.

Source: PubChem BioAssay
